Source: PubChem BioAssay
Most compounds without a hit are left out; they make up all but 4.7% or so of the library.
S2 tox: viability counter-screen for ATXN expression inhibitors. S2 cells (HEK-293 line with an ATXN2-luciferase reporter) viability, CellTiter-Fluor protease fluorescence, 24 h. Potency, µM (top dose mostly 56.7 µM), usual class: cytotoxic. actives 0.49% (n = 400,000). AID 651635; note: potency is the fitted concentration of half-maximal effect; nearly all actives have a fitted effect of over 40% in size
D3 antag: antagonists of human D3 dopamine receptor; actives 2.5% (n = 360,000); AID 652054; P35462; max response, negative = inhibition, %; D3R cells, DiscoveRx beta-arrestin luminescence, antagonist mode; stronger effect = lower value; in the data active = max response below about -50%; inconclusive = no clear call, values can overlap the other calls; note: % is set by controls: 0 for no effect and ±100 for the full control effect
Target sequence (P35462 whole entry, looked up): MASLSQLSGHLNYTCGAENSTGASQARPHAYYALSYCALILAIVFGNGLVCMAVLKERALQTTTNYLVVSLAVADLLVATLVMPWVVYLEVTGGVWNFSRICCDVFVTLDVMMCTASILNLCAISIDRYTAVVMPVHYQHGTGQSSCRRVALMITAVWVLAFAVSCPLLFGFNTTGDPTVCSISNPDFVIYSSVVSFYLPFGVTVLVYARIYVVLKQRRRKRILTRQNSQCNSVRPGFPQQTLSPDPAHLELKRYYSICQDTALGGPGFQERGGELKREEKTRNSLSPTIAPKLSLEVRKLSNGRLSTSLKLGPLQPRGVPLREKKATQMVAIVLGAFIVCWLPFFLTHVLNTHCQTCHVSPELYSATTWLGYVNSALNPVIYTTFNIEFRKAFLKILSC
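Cells plated overnight at 1500 cells/well, then exposed to library compounds with dopamine controls for 90 minutes at 37 degrees C. DiscoveRx reagent added for 30–60 minutes at room temperature; luminescence read, quantitative HTS format.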
HepG2 viability: kills HepG2 cells in TGF-b inhibitor counter-screen; HepG2 CAGA-GFP viability, ATP luminescence, 18 h; Potency, µM (series often up to 46.1 µM), inactives show at the top dose activity change, negative = cytotoxicity, hits mostly cytotoxic; actives 0.76% (n = 410,000); AID 588856; note: potency is the fitted concentration of half-maximal effect
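HepG2 CAGA-GFP cells (1000/well, DMEM with 1% FBS) received compound, then TGF-beta at 500 pg/mL final, and were incubated 18 hours at 37 degrees C. Viability was read by CellTiter-Glo luminescence. Media-only wells were set as complete cell-killing and DMSO as no toxicity.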
DRD3 agonist: activates the human D3 dopamine receptor | P35462 | actives 0.58% (n = 410,000) | max activation, % | D3R DiscoveRx beta-arrestin cells, luminescence, 90 min | AID 652048; in the data active = max activation above about 30%; note: 0% is about no effect
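Agonist-mode cell screen: cells plated at 1500/well and incubated overnight at 37 °C, then exposed to library compounds for 90 min at 37 °C. Detection reagent was added for 30–60 min at room temperature, and luminescence was read.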
ATXN2 expr inh: reduces ATXN2 reporter expression in HEK-293 cells | HEK-293 ATXN2-luciferase reporter, luminescence, 24 h | Potency, µM (titrated, usually from 57 µM), inactives show top-dose activity change, negative = inhibition, hits mostly inhibitors | actives 0.72% (n = 360,000); note: potency is the fitted concentration of half-maximal effect; % is set by controls: 0 for no effect and ±100 for the full control effect; nearly all actives have a fitted effect of over 55% in size
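ATXN2-luciferase reporter cells (luciferase flanked by upstream and downstream ATXN2 gene portions) were treated 24 h at 37 °C with compounds at up to 57 uM. SteadyGlo luminescence gave expression; GF-AFC fluorescence gave viability.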
TGFb inhibitor: TGF-b pathway inhibition. HepG2 CAGA-GFP TGF-b/SMAD3 reporter, GFP fluorescence, 18 h; TGF-beta stimulated, 500 pg/mL final. Potency, µM (doses to about 46.1 µM), without a hit: at the highest dose activity, negative = inhibition, actives largely listed as inhibitors. actives 1.2% (n = 410,000); note: potency is the fitted concentration of half-maximal effect; % is set by controls: 0 for no effect and ±100 for the full control effect; nearly all actives have a fitted effect of over 65% in size
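HEPG2 CAGA-GFP, 1000 cells/well; 2 h settle, 37 C; cpd via pin tool; TGF-b 500 pg/mL final; 18 h, 37 C; GFP imaging ex488/em500-530; %Activity normalised to -TGF-b and +DMSO controls; CRC fit, curve class.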
* = called active by the depositor; i = inactive; ? = inconclusive; · = no result given; ! = a repeat was not active; [ ] = remark or other dose. Unless noted, calls come from the whole dose curve; as a rule, active = well fitted curve in the direction sought with a large enough effect; inconclusive = small, poorly fitted or top-dose-only effect, or another doubt; inactive = no such curve, though single readings can be large; an effect the other way counts as inactive or inconclusive.

SMILES	S2 tox	D3 antag	HepG2 viability	DRD3 agonist	ATXN2 expr inh	TGFb inhibitor
Cc1cc(C(=O)Nc2ccccc2-c2nc(CNC(=O)C3(C)CCCCC3)c(C)o2)c(C)o1	i	·	·	·	·	·
CCN(CC)C(=O)N1CCN(/[N+]([O-])=N/Oc2ccc([N+](=O)[O-])cc2[N+](=O)[O-])CC1	·	·	-34%	·	·	?
CC(C)c1cnc2c(c1SCC(=O)Nc1ccccc1C(F)(F)F)c(=O)n(C)c(=O)n2C	·	·	13%	4	·	0%
Cn1c(=O)[nH]c(=O)c2c1nc([N+](=O)[O-])n2Cc1ccccc1	6µM*	-82*	5µM*	-27	?	5µM*
Cc1ccccc1OCCn1c(CCNC(=O)C2CCCCC2)nc2ccccc21	·	·	1%	-23	·	-3%
CCOc1cc(/C=N/NC(N)=O)cc(Br)c1OCC(=O)Nc1cccc2ccccc12	i	92	11µM*	6	-17%	17%
CNc1ncnc(Sc2nc(N)nc3nc[nH]c23)c1[N+](=O)[O-]	?	2	-61%	-4	?	?
C[C@H](NC(=O)c1nc[nH]c1C(=O)N[C@@H](Cc1ccccc1)C(=O)OC(C)(C)C)c1ccccc1	?	-58*	-66%	-43	?	?
CC(C)(C)n1ncc2c(=O)n(Cc3ccc([S+](=O)([O-])N4CCOCC4)cc3)cnc21	·	·	-15%	·	·	0%
CCc1cc(-c2n[nH]c(C)c2-c2nc3ccccc3n2C)c(O)cc1O	?	5	-13%	4	-13%	-11%
COc1cc(CCc2ccccc2)c(C(=O)O)c(O)c1C/C=C(/C)CCC=C(C)C	i	39	14µM*	15	0%	13µM*
Oc1c(Br)cc(Cl)cc1C=Nc1ccc(N2CCOCC2)cc1	·	2	0%	1	0%[11.3 µM]	3%
Cc1ccc(C)c(N2CCN(C(=O)c3c4c(nc5ccccc35)C(=O)N(C3CCCCC3)C4)CC2)c1	·	·	-1%	-4	·	-1%
CC(C)(C)OC(=O)N1CCN(/[N+]([O-])=N/Oc2ccc([N+](=O)[O-])cc2[N+](=O)[O-])CC1	·	·	-100%	·	·	?
CC(C)(C)NCC(O)c1ccc(O)c(CO)n1 (stereo unspecified)	·	·	·	-5	·	·
Brc1cnc2nc(SCc3nc4ccccc4[nH]3)[nH]c2c1	i	15	-71%	-3	24µM*	-37%
COc1ccc(Cl)cc1S(=O)(=O)N1CCN(C(=O)c2cc(-c3ccc(Br)cc3)n[nH]2)CC1	·	·	-1%	11	·	8.9µM*
Cc1ccc(F)cc1S(=O)(=O)NCc1nc(N2CCCC2)c2cccc(C)c2n1	i	·	·	·	·	·
COc1ccc(C(c2nnnn2C(C)(C)C)N2CCN(C/C=C/c3ccccc3)CC2)cc1 (stereo unspecified)	?	-67*	-24%	-14	-25%	?
S=C1NCCc2ccc(Cl)cc2C1c1ccccc1 (stereo unspecified)	i	-62*	-19%	-3	-5%	5%
N#Cc1ccccc1NC(=O)c1cc2c(=O)n3ccccc3nc2s1	i	·	-16%	-7	-6%	1%
Cc1ccc(-n2nc(C)c3c2OC(N)=C(C#N)C3c2ccccc2F)cc1 (stereo unspecified)	i	-52*	-2%	1	-12%	-14%
CCOc1ccccc1C1CC(=O)NC(C)=C1C(=O)OC1CCCCCC1 (stereo unspecified)	i	·	16µM*	-3	-3%	?
CC(CN(C)Cc1ccccc1)OC(=O)c1cccc(F)c1 (stereo unspecified)	i	-60*	5%	-33	-2%	12%
Cc1cc(C(=O)NCc2ccccc2)c2c(C)nn(-c3cccc(Cl)c3C)c2n1	i	·	-9%	-21	4%	-2%
SMILES	S2 tox	D3 antag	HepG2 viability	DRD3 agonist	ATXN2 expr inh	TGFb inhibitor
Cc1ccc(Cl)c(OCCN2CCCC(C)C2)c1 (stereo unspecified)	i	-68*	-13%	-8	-12%	-13%
CCN(CC)c1ccc(/C=C/c2ccc3ccccc3n2)cc1	·	·	3.2µM*	·	·	2.5µM*
CCCCCCCCC#Cc1nc(C)ccc1OC	i	15	-27%	65*	0%	-3%
C[C@H](CO)N1C[C@H](C)[C@@H](CN(C)Cc2ccncc2)Oc2ncc(Br)cc2C1=O	?	-114*	4%	-17	5%	17%
O=C(NCc1ccccc1Cl)c1c2c(nc3ccccc13)C(=O)N(C1CCCCC1)C2	·	·	-21%	-3	·	7%
O=C(Cn1ncc2c3ccccc3n(Cc3ccc(Cl)cc3)c2c1=O)NCc1cccs1	i	·	-21%	3	8%	2%
COc1cc(/C=N/NC(=O)c2ccc(Cl)cc2)ccc1OCC(=O)N1CC(C)OC(C)C1 (stereo unspecified)	i	-54*	0%	-24	-20%	1%
O=C(Nc1ccc(Cl)cc1Cl)c1cc(S(=O)(=O)N2CCc3ccccc32)ccc1F	·	·	5%	-4	·	0%
S=C(Nc1cc(Cl)cc(Cl)c1)NC1CCN(Cc2ccccc2)CC1	?	-94*	16µM*	-14	?	?
CCCCn1cnc2cc(NC(=O)c3cc(OC)c(OC)c(OC)c3)ccc21	·	·	-24%	-6	·	4%
O=C(NNC1=NCCC1)c1cccc(Br)c1	i	-58*	6%	-2	70%	-9%
CSc1ccc(/C=N\Nc2nncn2N)cc1	?	-3	-144%	1	·	?
C(=Nc1cnc2ccccc2c1)c1ccnc2ccccc12	·	·	5%	·	·	-2%
CC(C)(C)NC(=O)c1ccc(Sc2ccccc2)c([N+](=O)[O-])c1	i	-50*	-4%	-4	0%	?
Cc1ccc(S(=O)(=O)c2nc(-c3ccccc3Cl)oc2N2CCN(C)CC2)cc1	i	-55*	-18%	-17	-17%	18%
N=C(N)N	i	·	·	1	2%	·
COc1ccccc1/C=C/CN1CCCC(CCC(=O)NCc2ccc(F)c(F)c2)C1 (stereo unspecified)	i	-66*	-25%	-18	-17%	-1%
CCS(=O)(=O)c1ncc(Cl)c(C(=O)NCc2ccccc2)n1	·	·	-108%	-17	·	·
NC[C@H]1O[C@H](O[C@@H]2[C@@H](O)[C@@H](O[C@H]3O[C@H](CO)[C@@H](O)[C@H](N)[C@@H]3O)[C@H](N)C[C@@H]2N)[C@H](O)[C@@H](O)[C@H]1O	·	·	·	·	0%	·
COc1ccc(CN2CCN(c3ccccn3)CC2)c(OC)c1C	i	-56*!	-44%	-11	-11%	?
Cc1ccc(S(=O)(=O)N2CC3(O)CN(C(=O)OC(C)C)N(C(=O)OC(C)C)CC3(OC(=O)NCC3CCCCC3)C2)cc1 (stereo unspecified)	14µM*	23	-26%	0	?	?
Cc1nc(-c2cccc(F)c2)sc1CCNC(=O)c1c(F)cccc1Cl	i	·	1%	6	3%	-11%
